{"source": "the supplement of paper PMC7866885", "about": "“A novel bicyclic 2,4-diaminopyrimidine inhibitor of Streptococcus suis dihydrofolate reductase” (PeerJ, 2021)", "note": "± gives the standard deviation.", "data": [{"tested_on": "Streptococcus suis P1/7", "test": "percent growth relative to DMSO control; higher = less growth inhibition", "settings": "10 µM; incubation time 18 h", "protocol": "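CLSI broth microdilution: 5x10^4 CFU of Streptococcus suis (strain P1/7 or HE06) incubated with 10 µM Pathogen Box compound in cation-adjusted Mueller Hinton broth, 37 °C, 5% CO2, 18 h. Growth read as OD600 and expressed as percent of the DMSO-treated control (100%); mean ± SD of three independent experiments.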", "units": {"percent growth": "%"}, "values": [{"smiles": "Nc1ncnc2c1ncn2[C@@H]1O[C@H](COS(=O)(=O)NC(=O)c2ccccc2O)[C@@H](O)[C@H]1O", "percent growth": "78.6 ± 9.8"}, {"smiles": "O=C(C1CCN(c2cc(-n3cccc3)ncn2)CC1)N1CCc2ccccc2C1", "percent growth": "59.5 ± 45"}, {"smiles": "Nc1ncnc2c1ncn2C[C@@H](O)[C@@H](O)C(=O)O", "percent growth": "87.3 ± 15"}, {"smiles": "COc1ccc(C(=N)N)cc1-c1cn(-c2ccc(C(=N)N)cc2)nn1", "percent growth": "75.7 ± 2.9"}, {"smiles": "O=C(NCCc1ccn(-c2ccccc2)n1)C1CCCCC1", "percent growth": "95 ± 23"}, {"smiles": "COc1cc(Br)cc2cc(C(=O)Nc3cccc(C(F)(F)F)c3)c(=O)oc12", "percent growth": "115 ± 52"}, {"smiles": "CC(C)(C)OC(=O)N1CCN(c2nccc(-c3ccc(-c4ccc(Cl)cc4)s3)n2)CC1", "percent growth": "129 ± 42"}, {"smiles": "Cc1cc(C)cc(COc2ccc3c(C)c(CCC(=O)O)c(=O)oc3c2C)c1", "percent growth": "35.3 ± 14"}, {"smiles": "Cc1cc(C(=O)Nc2ccc(-c3ccccc3)cc2)no1", "percent growth": "118 ± 42"}, {"smiles": "CC(C)(C)CN1C(=O)C(c2ccccc2)(c2ccccc2)N=C1N", "percent growth": "49.6 ± 44"}, {"smiles": "COc1ccc(-c2nn(C(C)C)c3ncnc(N)c23)cc1OC", "percent growth": "121 ± 74"}, {"smiles": "CN1CCC(c2cc(-c3ccncc3)c(-c3ccc(F)cc3)[nH]2)CC1", "percent growth": "165 ± 140"}, {"smiles": "O=C(Nc1nc(-c2ccccn2)cs1)c1cncn1-c1ccccc1", "percent growth": "5.15 ± 6.6"}, {"smiles": "O=C(Nc1c(O)cccc1-c1nc2c(C(=O)O)cccc2o1)c1cc(-c2ccccc2)on1", "percent growth": "11.1 ± 6.9"}, {"smiles": "CCOc1ccc2cc(-c3nn(C(C)(C)C)c(N)c3C(N)=O)cnc2c1", "percent growth": "83.1 ± 23"}, {"smiles": "C[C@H]1COc2c(N3CCN(C)CC3)c(F)cc3c(=O)c(C(=O)O)cn1c23", "percent growth": "1.55 ± 1.7"}, {"smiles": "Cc1nnc(NCc2cccc(Cl)c2)c2ccccc12", "percent growth": "85.4 ± 29"}, {"smiles": "Cc1cc(NCCc2ccccc2)nc(NC(=N)Nc2ccc(Cl)cc2)n1", "percent growth": "74.4 ± 13"}, {"smiles": "CS(=O)(=O)c1cccc(-c2cnc3[nH]cc(-c4ccc(CCC(=O)O)cc4)c3c2)c1", "percent growth": "52.9 ± 34"}, {"smiles": "COc1cccc(CC(=O)N2CCC(n3c(C)nc4ccc(F)cc43)CC2)c1", "percent growth": "65.2 ± 15"}, {"smiles": "COc1ccc(-c2nnc3ccc(-c4cccc(C(C)C)c4)cn23)cc1OC", "percent growth": "68 ± 20"}, {"smiles": "COC(=O)c1ccc(F)cc1NS(=O)(=O)c1cccc(-c2cnn(Cc3ccccc3)c2)c1", "percent growth": "127 ± 52"}, {"smiles": "Cc1ccc2nc(C)c(-c3ccn(Cc4ccccc4)n3)n2c1", "percent growth": "62.9 ± 23"}, {"smiles": "Clc1ccc(CCNc2cc(-c3ccccc3)nc3ncnn23)cc1", "percent growth": "81.5 ± 18"}, {"smiles": "Nc1ncnc2[nH]nc(Cc3cccc4ccccc34)c12", "percent growth": "66.1 ± 20"}, {"smiles": "COc1ccc(C2=NCCN2)cc1-c1cn(-c2cccc(C3=NCCN3)c2)nn1", "percent growth": "87.9 ± 21"}, {"smiles": "COc1ccc(-c2cnc3ccc(NCc4ccc(S(N)(=O)=O)cc4)nn23)cn1", "percent growth": "89.2 ± 15"}, {"smiles": "CCc1ccc(S(=O)(=O)Nc2cc(CN3CCN(CCC(C)C)CC3)ccc2C)cc1", "percent growth": "73.2 ± 8.1"}, {"smiles": "CN1CCN(c2nccc3nc(-c4ccc(F)c(F)c4)[nH]c23)CC1", "percent growth": "68.8 ± 13"}, {"smiles": "COc1ccc2nc(C)cc(OCC(=O)NCc3ccccc3)c2c1", "percent growth": "75.5 ± 9.7"}, {"smiles": "COc1cccc(OCC(=O)c2ccc(Br)cc2)c1", "percent growth": "81.9 ± 9.6"}, {"smiles": "CCOc1ccccc1NC(C)C(=O)Nc1cc(C(F)(F)F)ccc1N1CCOCC1", "note": "(stereo not given)", "percent growth": "109 ± 31"}, {"smiles": "CC1(C)Cc2c(c(N3CCOCC3)nc3snc(Br)c23)CO1", "percent growth": "82.2 ± 20"}, {"smiles": "Cc1cc(Nc2ccc(C(F)(F)F)cc2)n2ccnc2n1", "percent growth": "97.6 ± 41"}, {"smiles": "CC(C)C(Oc1cccc2ccccc12)C(=O)O", "note": "(stereo not given)", "percent growth": "64 ± 22"}, {"smiles": "Brc1cncc(-c2cc(NCCCn3ccnc3)nc(-c3ccccc3)n2)c1", "percent growth": "43.7 ± 51"}, {"smiles": "COc1cccc(-c2cc3c(Nc4cccnc4)nccc3[nH]2)c1", "percent growth": "83.9 ± 23"}, {"smiles": "CCc1ccccc1-n1c(C)cn2c3c(=O)n(C(C(=O)OC)C(C)C)c(=O)n(C)c3nc12", "note": "(stereo not given)", "percent growth": "101 ± 14"}, {"smiles": "O[C@@H](c1cc(C(F)(F)F)nc2c(C(F)(F)F)cccc12)[C@H]1CCCCN1", "percent growth": "97.7 ± 18"}, {"smiles": "Cc1nn(C(=O)Nc2cccc(C(F)(F)F)c2)c(C)c1Sc1ncccn1", "percent growth": "-0.122 ± 0.21"}]}]}
